# In PubChem BioAssay (EPA / NIEHS):
# Several values for one entry are separate records, joined by “and”; a condition that tells them apart may be missing. Equal values may be shown once. Some compounds were tested as several samples or in several runs, with calls that do not always agree. Activity calls are given as the source filed them. Rule for the calls: active = hit-call score of the fitted dose curve at least 0.9, where 1 is the maximum; inactive = score below 0.9.
# Target: CCAAT/enhancer-binding protein beta (Homo sapiens) (UniProt P17676)
# Experiment: ATG_C_EBP_CIS: Attagene CIS-FACTORIAL HepG2 Assay for human CCAAT/Enhancer Binding Protein (C/EBP) beta (AID 2282927)
# Conditions: HepG2 Attagene cis-factorial transcription factor reporter; actives raise or lower the signal
# Description: ATG_CIS is a cell-based, multiplexed-readout assay that uses HepG2, a human liver cell line, with measurements taken at 24 hours after chemical dosing in a 24-well plate.ATG_C_EBP_CIS is one of 52 assay component(s) measured or calculated from the ATG_CIS assay. It is designed to make measurements of mRNA induction, a form of inducible reporter, as detected with fluorescence intensity signals by Reverse transcription polymerase chain reaction (RT-PCR) and Capillary electrophoresis technology.Data from the assay component ATG_C_EBP_CIS was analyzed into 1 assay endpoint. This assay endpoint, ATG_C_EBP_CIS, was analyzed with bidirectional fitting relative to DMSO as the negative control and baseline of activity. Using a type of inducible reporter, measures of mRNA for gain or loss-of-signal activity can be used to understand the reporter gene at the transcription factor-level as they relate to the gene CEBPB. Furthermore, this assay endpoint can be referred to as a primary readout, because this assay has produced multiple assay endpoints where this one serves a reporter gene function. To generalize the intended target to other relatable targets, this assay endpoint is annotated to the dna binding intended target family, where the subfamily is basic leucine zipper.
# Human liver HepG2 cells are transiently transfected with multiple reporter transcription units (MRTUs) in 6-well plates using FuGene 6 reagent (Roche; 3 ml FuGene/1 mg DNA). The MRTU constructs are regulated by a cis-regulating element (promoter). […] A major difference between the CIS and TRANS system is that in CIS activities of endogenous TFs are measured, whereas the TRANS assay evaluates changes in activities of exogenous, chimeric NR-Gal4 proteins. […] At the end of 24 hour incubation, total RNA was isolated using TriZol reagent (Invitrogen). The isolated RNA is then reverse-transcribed using oligo(dT) primer and Mo-MLV reverse transcriptase (Invitrogen) with DNAse I (Ambion) treatment for 30 min. The one-tenth of the produced cDNA was amplified by PCR using Taq DNA polymerase (Invitrogen) and two reporter sequence-specific primers. The PCR products were fluorescently labeled by primer extension with 6-arboxyfluorescein (6-FAM) 5'-labeled reporter sequence-specific primer (2 min at 95 C, 20 s at 68 C and 10 min at 72 C) and these products were digested with 5U of HpaI (New England Biolabs) for 2h at 37 C. The fragments were purified using Qiaquick PCR columns (Qiagen), analyzed on an ABI 3130xL genetic analyzer (Applied Biosystems) with peak positions identified by using a set of X-rhodamine (ROX)-labeled MapMarker1000 molecular weight standards (BioVentures). The raw capillary electrophoresis data was processed using Attagraph software (Attagene).
# Chain of CCAAT/enhancer-binding protein beta (Homo sapiens) (P17676 whole entry, looked up): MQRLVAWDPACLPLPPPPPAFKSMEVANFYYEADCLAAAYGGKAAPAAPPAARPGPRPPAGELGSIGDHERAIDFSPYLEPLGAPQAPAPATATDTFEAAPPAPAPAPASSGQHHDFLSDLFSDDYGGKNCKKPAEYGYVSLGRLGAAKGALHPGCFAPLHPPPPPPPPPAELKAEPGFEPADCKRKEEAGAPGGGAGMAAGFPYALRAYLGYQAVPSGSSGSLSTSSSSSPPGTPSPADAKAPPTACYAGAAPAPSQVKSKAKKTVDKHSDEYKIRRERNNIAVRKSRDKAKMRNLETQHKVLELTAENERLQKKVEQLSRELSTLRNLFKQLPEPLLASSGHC
Structure (SMILES),outcome,AC50
CCCCOCCOCCOCc1cc2c(cc1CCC)OCO2,inactive,–
COC(=O)c1ccc(I)cc1S(=O)(=O)NC(=O)Nc1nc(C)nc(OC)n1,inactive,–
CC(C)(c1ccc(O)cc1)c1ccc(O)cc1,inactive,33.4 µM (active)
CN(C)C(=O)Nc1ccc(Cl)c(Cl)c1,inactive,–
CSC(=O)c1cccc2nnsc12,inactive,–
COC(=O)c1c(Cl)nn(C)c1S(=O)(=O)NC(=O)Nc1nc(OC)cc(OC)n1,–,4.06 µM (active)
C#C[C@]1(O)CC[C@H]2[C@@H]3CCC4=CC(=O)CC[C@@H]4[C@H]3CC[C@@]21CC,inactive,–
CCC(C)OC(=O)N1CCCCC1CCO (stereo not given),inactive,–
COc1nc(C)nc(NC(=O)NS(=O)(=O)c2ccccc2OCCCl)n1,inactive,–
CCOC(=O)COc1cc(-n2ncc(C(F)(F)F)c(C)c2=O)c(F)cc1Cl,inactive,–
N#CSCSc1nc2ccccc2s1,inactive,–
S=C([S-])NCCNC(=S)[S-].[Mn+2],inactive,–
CC1(C)C(C=C(Cl)Cl)C1C(=O)OCc1cccc(Oc2ccccc2)c1 (stereo not given),inactive,–
CCCOC(=O)NCCCN(C)C,inactive,–
O=C(c1ccc(O)cc1O)c1ccc(O)cc1O,inactive,–
c1ccc2[nH]c(-c3cscn3)nc2c1,inactive,–
COC(=O)CSc1cc(N=c2sc(=O)n3n2CCCC3)c(F)cc1Cl,inactive,–
COC(=O)c1ccccc1C(=O)O,inactive,–

Structure (SMILES),outcome,AC50
CCOC(=O)NCCOc1ccc(Oc2ccccc2)cc1,–,13.4 µM (active)
Oc1ccc(C(c2ccc(O)cc2)C(Cl)(Cl)Cl)cc1,inactive,–
CCOC(=O)C(C)Oc1ccc(Oc2cnc3cc(Cl)ccc3n2)cc1 (stereo not given),inactive,–
CC(C)CCCCCCc1ccc(O)cc1,inactive,18.1 µM (active) and 15.4 µM (active)
CCOC(=O)[C@H](C)Oc1ccc(Oc2nc3ccc(Cl)cc3o2)cc1,inactive,–
CC(=O)[C@H]1CC[C@H]2[C@@H]3CCC4=CC(=O)CC[C@]4(C)[C@H]3CC[C@]12C,inactive,115 µM (active)
CCCCOC(=O)[C@@H](C)Oc1ccc(Oc2ccc(C(F)(F)F)cn2)cc1,inactive,–
C=CCOC(Cn1ccnc1)c1ccc(Cl)cc1Cl (stereo not given),–,12.4 µM (active)
CCN(Cc1c(F)cccc1Cl)c1c([N+](=O)[O-])cc(C(F)(F)F)cc1[N+](=O)[O-],inactive,–
COC(=O)c1ccccc1S(=O)(=O)NC(=O)Nc1nc(OC(F)F)cc(OC(F)F)n1,inactive,–
Cc1nn(C)c(Oc2ccccc2)c1C=NOCc1ccc(C(=O)OC(C)(C)C)cc1,–,0.0505 µM (active)
O=C(Nc1ccc([N+](=O)[O-])cc1Cl)c1cc(Cl)ccc1O,–,0.463 µM (active)
CCOC(=O)c1ccc(O)cc1,inactive,100 µM (active)
c1ccc(Nc2ccccc2)cc1,inactive,–
C[C@]12CC[C@@H]3c4ccc(O)cc4C[C@@H](CCCCCCCCCS(=O)CCCC(F)(F)C(F)(F)F)[C@H]3[C@@H]1CC[C@@H]2O (stereo not given in full),inactive,–
CCCCOC(=O)C(C)Oc1ccc(Oc2ccc(C(F)(F)F)cn2)cc1 (stereo not given),inactive,–
COC(=O)c1cccc(C)c1S(=O)(=O)NC(=O)Nc1nc(OCC(F)(F)F)nc(N(C)C)n1,inactive,–
O=C(O)c1ccccc1,inactive,–
